# PLK1 PBD block: PLK1 (human) polo-box domain binding inhibition. P53350. Plk1 PBD binding of FITC phosphopeptide, fluorescence polarization. Potency, µM, inactives show max response, negative = inhibition, actives largely listed as inhibitors. 2.8% of 360,000 active. AID 720504; further: potency means the concentration at half of the fitted maximal effect; series mostly up to about 57 µM; on the % scale 0 is the no-effect control and ±100 the full control effect; nearly all actives have a fitted effect of over 65% in size
# PI5P4K alpha inh: blocks human PI5P4K alpha kinase activity. P48426. 1.2% of 330,000 active. AID 652105. PI5P4Kalpha enzyme, ADP-Glo luminescence, 60 min; hits give low values. max response, %; active means max response of -50% or lower; inconclusive means between -30% and -50%; inactive means -30% or higher; further: value at the top dose of about 77 µM; on the % scale 0 is the no-effect control and ±100 the full control effect
# Target sequence (P48426 whole entry, looked up): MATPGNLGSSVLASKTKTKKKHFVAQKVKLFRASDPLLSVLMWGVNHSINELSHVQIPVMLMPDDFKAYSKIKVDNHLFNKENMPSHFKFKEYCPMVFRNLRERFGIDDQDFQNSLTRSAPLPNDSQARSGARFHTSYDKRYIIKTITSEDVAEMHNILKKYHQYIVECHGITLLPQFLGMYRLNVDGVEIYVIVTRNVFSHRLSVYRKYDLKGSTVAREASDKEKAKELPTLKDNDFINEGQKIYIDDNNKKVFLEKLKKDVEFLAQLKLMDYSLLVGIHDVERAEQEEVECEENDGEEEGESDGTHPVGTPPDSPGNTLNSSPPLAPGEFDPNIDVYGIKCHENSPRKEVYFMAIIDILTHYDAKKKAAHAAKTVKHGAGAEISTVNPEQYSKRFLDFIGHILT
#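 qHTS, 1536-well: enzyme/substrate mix, compound by pin tool, 5 microM ATP final; RT 60 min; ADP-Glo reagents 1 (45 min) then 2 (30 min); luminescence.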
# HP1b chromo inh: HP1-beta chromodomain-methylated histone interaction inhibition; P83916; 0.56% of 390,000 active; AlphaScreen HP1-beta / biotin-H3K9me3 peptide binding; Potency, µM (titrated, usually from 114 µM), inactives show at the top dose activity change, negative = inhibition, actives largely listed as inhibitors; further: potency means the concentration at half of the fitted maximal effect; nearly all actives have a fitted effect of over 70% in size
#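 Compound inhibition of the preformed complex between 50 nM HP1-beta and 50 nM biotinylated H3K9me3 peptide was read by AlphaScreen. Buffer was PBS pH 7.4 with 0.01% Tween-20. Incubations ran 30 min at room temperature, with 10 ug/mL donor/acceptor beads.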
# BAZ2B inh: inhibitors of human BAZ2B bromodomain; Q9UIF8; AID 504333; AlphaScreen BAZ2B-H3K14Ac peptide displacement; 4.4% of 360,000 active; Potency, µM (titrated, usually from 114 µM), inactives show at the top dose activity change, negative = inhibition, actives largely listed as inhibitors; further: potency means the concentration at half of the fitted maximal effect; on the % scale 0 is the no-effect control and ±100 the full control effect; nearly all actives have a fitted effect of over 60% in size
#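 Complex of BAZ2B and biotin-H3K14Ac (50 nM apiece) forms over 30 min at RT, then faces library compounds up to 110 uM for another 30 min; AlphaScreen beads added, 20 min dark incubation, luminescence read.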
# G9a block: inhibitors of human histone lysine methyltransferase G9a | Q96KQ7 | G9a H3K9 monomethylation, AlphaScreen, 2 h | Potency, µM (doses to about 102 µM), without a hit: at the top dose activity, negative = inhibition, most hits filed as inhibitors | 8.8% of 350,000 active; further: potency means the concentration at half of the fitted maximal effect; on the % scale 0 is the no-effect control and ±100 the full control effect; nearly all actives have a fitted effect of over 75% in size
# Target sequence (Q96KQ7 913-1193 limits assumed): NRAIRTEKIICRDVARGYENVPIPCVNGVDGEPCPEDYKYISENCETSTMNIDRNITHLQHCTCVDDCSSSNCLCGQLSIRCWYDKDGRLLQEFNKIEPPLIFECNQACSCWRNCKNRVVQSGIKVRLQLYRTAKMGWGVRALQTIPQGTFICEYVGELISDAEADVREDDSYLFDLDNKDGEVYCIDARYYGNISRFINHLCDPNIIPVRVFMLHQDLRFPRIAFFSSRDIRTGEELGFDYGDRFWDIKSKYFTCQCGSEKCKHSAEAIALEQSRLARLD
#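 Chemiluminescent proximity detection of H3K9 monomethylation, read after 10 min bead incubation in the dark. Reaction: 20 nM G9a, 500 nM biotin-H3K9 peptide, 20 uM SAM cofactor, 2 h, room temperature, following 15 min enzyme-compound preincubation.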
# JMJD2A Tudor inh: blocks the human JMJD2A Tudor domain; AlphaScreen JMJD2A-Tudor / H3K4me3 peptide binding; Potency, µM (highest dose often 114 µM), inactives show at the highest dose activity change, negative = inhibition, most hits filed as inhibitors; 4.4% of 390,000 active; O75164; AID 504339; further: potency means the concentration at half of the fitted maximal effect; on the % scale 0 is the no-effect control and ±100 the full control effect; nearly all actives have a fitted effect of over 50% in size
# The depositor's hits bear a star; ? = inconclusive; · = no result shown; [ ] = another dose, or the depositor's remark. This is a sample that favours compounds with a hit; in the whole collection about 12% have one here. Unless noted, the call rests on the fitted dose curve; in most records, active means well fitted curve in the direction sought with a large enough effect; inconclusive means small, poorly fitted or top-dose-only effect, or another doubt; inactive means no such curve, though single readings can be large; an effect the other way counts as inactive or inconclusive.
SMILES,PLK1 PBD block,PI5P4K alpha inh,HP1b chromo inh,BAZ2B inh,G9a block,JMJD2A Tudor inh
O=C(Nc1ccc2nccnc2c1)N1CCCCCC1,·,·,64.8%,·,·,-11.3%
CCC1CCCCN1C(=O)CNCC1CCCO1 (stereo not drawn),-26.0%,2.3,-23.7%,-38.7%,17.8µM*,-7.4%[11.4 µM]
COc1ccc(C2Nc3ccccc3C(=O)N2Cc2ccccc2)cc1COc1ccc([N+](=O)[O-])cc1 (stereo not drawn),·,·,6.6%[57 µM],·,·,-16.9%[57.1 µM]
CCn1c(CN2CCCCC2)nc2cc(NC(=O)COc3ccc(C(C)(C)C)cc3)ccc21,·,·,64.5%,-30.3%,2.1%[59 µM],-6.3%
CC(C)(C)C(=O)NC(=S)N1CCc2ccccc21,-13.5%,2.4,-21.8%[57 µM],?,20µM*,-28.9%
O=C1C(c2ccccc2)=[N+]([O-])c2ccccc21,0.168µM*,-5.9,?,10µM*,-11.1%[2.33 µM],25.1µM*
O=C1c2ccccc2C(=O)N1CC(O)COc1ccccc1Cl (stereo not drawn),-13.2%,-5.9,18.4%,9.1%,-6.1%,-12.2%
Cc1ccc(N(Cc2cccs2)C(=O)C(C)Oc2ccc(Cl)c(C)c2)cc1 (stereo not drawn),·,·,93.3%,41.3%,76.3%[59 µM],65.9%
COC(=O)c1ccccc1NC(=O)CNc1cc(Cl)ccc1N1CCOCC1,-1.4%,-0.7,-1.7%,-4.5%,44.7µM*,-24.8%
COc1cc(/C=N/n2c(-c3ccc4c(c3)NC(=O)CO4)csc2=Nc2cccc(C)c2)ccc1O,-14.0%,-7.6,?,8.91µM*,10µM*,?
O=C(N/C(=C\c1cccc([N+](=O)[O-])c1)C(=O)N1CCOCC1)c1ccco1,?,-0.7,-1.9%,-0.2%,?,-13.0%[57.1 µM]
COC(CNC(=O)c1ccc2c3c(onc13)-c1ccccc1C2=O)OC,3.36µM*,-29.2,?,?,28.2µM*,50.1µM*
C#C[C@]1(O)CC[C@H]2[C@@H]3CCC4=CC(=O)CC[C@@H]4[C@H]3CC[C@@]21C,-9.1%,-5.3,9.0%,·,·,-12.2%
CN(C)S(=O)(=O)N(CC(=O)NCCSCc1cccc(Cl)c1)c1ccccc1,·,·,43.8%,0.9%,2.8%[59 µM],5.2%
COCC(=O)N1CCC2(CCCN(c3ncccn3)C2)CC1,·,·,·,·,5.4%[12.7 µM],·
CCC(NC(=O)Nc1cc(OC)ccc1OC)c1c(-n2cccc2)sc2c1CCN(CC)C2 (stereo not drawn),·,·,?,39.8µM*,14.1µM*,56.2µM*
CCN(Cc1ccccc1)c1ccc(/C=C(\C#N)c2ccccn2)cc1,-6.5%,4.3,188.3%,8.4%,50.1µM*,113.7%
Cc1ccc(C(=O)n2nc(C)c(S(=O)(=O)N3CCOCC3)c2C)cc1C,·,·,33.8%[57 µM],-15.2%,7.7%[59 µM],-15.3%
COc1ccc(/C=N/NC(=O)Cn2nc(C)c([N+](=O)[O-])c2C)cc1,29.9µM*,-9.5,10.7%,-2.5%,13.3%[59 µM],79.4µM*
Cc1ccc2[nH]c(O)c(N=Nc3ccccc3C)c2c1,-5.0%,1.4,70.8µM*,?,8.91µM*,?
Cc1cc(C=C2C(=O)c3ccccc3C2=O)c(C)n1C,-13.6%,-14.9,-2.9%,-24.4%,39.8µM*,-30.8%
O=C(Nc1ccc(F)cc1)N1CCOCC1,-11.5%,-5.2,26.2%,7.3%,14.9%[2.33 µM],6.3%
Cc1ccc(Cn2cc(CN3CC(N4CCSCC4)CS3(=O)=O)nn2)cc1 (stereo not drawn),4.5%,1.1,·,·,·,·
CCc1cccc(NS(=O)(=O)c2c(C)nc3scc(C)n3c2=O)c1,-0.6%,8.1,-17.1%,7.7%,28.2µM*,-12.7%
CCOC(=O)Cc1csc(SCC(=O)Nc2oc(C)c3c(C)n[nH]c(=O)c23)n1,-22.3%,-0.7,53.8%,8.4%,-7.3%[12.7 µM],-4.4%
SMILES,PLK1 PBD block,PI5P4K alpha inh,HP1b chromo inh,BAZ2B inh,G9a block,JMJD2A Tudor inh
Cc1ccccc1NC(=O)CSc1nc(-c2ccco2)nc2cc(=O)[nH]n12,·,·,35.0%,?,-37.8%[59 µM],-15.3%
O=C1c2oc3ccccc3c(=O)c2C(c2cccs2)N1CCCN1CCOCC1 (stereo not drawn),-28.7%,-12.2,30.9%,?,39.8µM*,-21.9%
O=c1[nH][nH]cc1C=Nc1cc(Cl)ccc1O,-2.9%,-2.6,32.7%,14.1µM*,?,79.4µM*
Cc1cccc(NC(=S)NNC(=S)NC2CCCCC2)c1C,?,4.4,-14.0%,-8.6%,1.26µM*,-26.2%
CC(C)(C)OC(=O)[C@H]1[C@H](c2ccc([N+](=O)[O-])cc2)C2(C(=O)c3ccccc3C2=O)C2c3ccccc3C=NN21 (stereo partly drawn),-9.0%,-7.1,-31.8%,39.8µM*,14.1µM*,?
CC(C)N(C(=O)Nc1ccc2nsnc2c1)C(C)C,13.4µM*,?,-13.8%,-1.2%,·,79.4µM*
c1nc(NCc2ccc3c(c2)OCO3)c2cc(-c3ccoc3)ccc2n1,·,·,11.8%,50.1µM*,-0.2%[12.7 µM],-22.9%
O=C(C[C@H]1C/C=C\CCC(=O)OC[C@H]2CCCN2C1=O)NCCO,12.0%,0.1,27.5%,·,·,-2.8%
CC(C)Sc1nc(-c2cccs2)nc2cc(Cl)ccc12,-2.0%,10.7,·,·,·,·
COc1ccc(C(O)c2nc(-c3ccccc3C)cs2)cc1 (stereo not drawn),-2.0%,4.5,·,·,·,·
CC(OC(=O)c1cccc(-n2cnnn2)c1)C(=O)c1ccccc1 (stereo not drawn),1.6%,-0.7,4.2%,7.0%,?,-14.6%
COc1ccc(C(=O)Nc2nnc(C3=COCCO3)o2)cc1OC,-1.1%,0.3,53.1%,15.8µM*,42.8%,50.1µM*
CCOc1ccc(C2NCCc3cc(OC)c(OC)cc32)cc1OC (stereo not drawn),-7.2%,1.6,44.5%,3.2%,-13.8%,-9.8%
CC(C)=CCc1c(O)ccc2c1OC(c1ccc(O)c(O)c1)CC2=O (stereo not drawn),4.2%,?,-16.4%,?,-0.1%[12.7 µM],?
O=C(OCc1cn([C@H]2CN(C(=O)C3CCCCC3)[C@@H](c3ccccc3)C[C@@H]2O)nn1)c1ccccc1,-11.1%,2.5,·,·,·,·
C=CCn1c(CNC(=O)c2cccs2)n[nH]c1=S,-7.7%,1.2,15.1%,22.2%,25.1µM*,?
CCOc1ccc(N2CC(c3nc4ccccc4n3CCCOc3ccccc3)CC2=O)cc1 (stereo not drawn),·,·,37.6%,-20.5%,-18.5%[59 µM],-20.8%
O=C(CCn1c2c(c3ccccc31)CCCC2)NNC(=O)c1ccc(Cl)c([N+](=O)[O-])c1,29.9µM*,3.9,?,5.3%,?,?
COc1ccc(OC)c(CCNc2nc3cc(OC)c(OC)cc3c3nc(-c4cccnc4)nn23)c1,·,·,32.2%,3.4%,-5.3%[59 µM],2.9%
Cc1ccc(OCCSc2ncccn2)c(C)c1,-8.5%,25.0,89.5%,82.8%,298.3%,64.1%
CC(=O)c1cccc(NC(=O)Nc2cccs2)c1,-29.8%,?,1.4%,?,?,-22.9%
COC(=O)c1cccc(Nc2c(-c3ccc(OC)cc3)nc3nc[nH]n23)c1,·,·,?,?,-40.5%[59 µM],?
Nc1ccc(S(=O)(=O)NC(Cc2ccccc2)C(=O)O)cc1 (stereo not drawn),-4.0%,-8.7,35.6%,-3.7%,·,-5.0%

# Screens from PubChem.
